Source: PubChem BioAssay
MCF10A rerep – inducers of DNA re-replication in MCF 10A breast cells; Potency, µM (series often up to 46.1 µM), actives largely listed as activators; AID 624296; MCF 10A DNA re-replication, Hoechst nuclear intensity, 48 h; 350,000 compounds, 2.9% hits; further: nearly all actives have a fitted effect of over 50% in size
KB-V1 cytotox – kills drug-selected multidrug resistant KB-V1 cells | KB-V1 MDR cells viability, CellTiter-Glo, 72 h | Potency, µM (doses to about 46.1 µM), actives largely listed as cytotoxic | 400,000 compounds, 3.4% hits | AID 1347076; further: nearly all actives have a fitted effect of over 60% in size
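KB-V1 cells (P-gp-expressing MDR subline of KB-3-1) in phenol-red-free DMEM with 10% FBS were exposed to library compounds over a concentration series for 72 h at 37 degrees C. Viability read by CellTiter-Glo luminescence; concentration-effect curves fitted after normalization.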
TSG101-PTAP inh – blocks PTAP/TSG101 interaction to inhibit HIV-1 budding | Fluorescence polarization, FITC-PTAP peptide / Tsg101 binding | Potency, µM (highest dose often 115 µM), actives largely listed as inhibitors | 340,000 tested, under 10 active; active means well fitted inhibition curve with a large enough effect in the main read-out, with a control signal flat, not every such curve was filed as active; inconclusive means small, poorly fitted or top-dose-only effect, or effect the other way, or a change in a side signal; inactive means no such curve, though single readings can be large or run the other way
Target sequence (Q99816 whole entry, looked up): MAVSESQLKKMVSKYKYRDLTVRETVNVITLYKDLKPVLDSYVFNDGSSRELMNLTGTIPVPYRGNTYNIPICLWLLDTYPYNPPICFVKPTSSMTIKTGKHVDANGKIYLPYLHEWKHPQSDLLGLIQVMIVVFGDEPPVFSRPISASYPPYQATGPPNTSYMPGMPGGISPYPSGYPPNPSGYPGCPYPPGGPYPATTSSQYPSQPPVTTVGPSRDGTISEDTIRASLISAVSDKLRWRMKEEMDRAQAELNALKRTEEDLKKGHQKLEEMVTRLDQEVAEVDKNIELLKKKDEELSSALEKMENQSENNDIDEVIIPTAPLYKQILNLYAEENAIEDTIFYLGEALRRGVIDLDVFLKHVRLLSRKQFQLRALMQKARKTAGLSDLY
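Fluorescence anisotropy tracks displacement of a FITC-tagged PTAP peptide (50 nM) from the Tsg101 binding domain (10 uM), following a 20 min room-temperature incubation at pH 7.5.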
SW480 rerep – DNA re-replication induction in SW480 cells | SW480 DNA re-replication, Hoechst DNA content imaging, 48 h | Potency, µM (top dose mostly 46.1 µM), most hits filed as activators | 340,000 compounds, 1.8% hits | AID 624297; further: nearly all actives have a fitted effect of over 55% in size
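Hoechst fluorescence of nuclei (405 nm excitation, 500-530 nm emission) measured by plate-scanning imager after 48 hr compound exposure at 37 C; re-replication scored as increased number of nuclei with elevated intensity.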
PINK1 expr mod – modulators of PINK1 expression | AID 624263 | Potency, µM (series often up to 76.6 µM), most hits filed as activators | 410,000 compounds, 0.2% hits | PINK1 immunofluorescence, high-content cytometry, 24 h; active means well fitted activation curve with a large enough effect; inconclusive means small, poorly fitted or top-dose-only effect; cell line not stated here; further: nearly all actives have a fitted effect of over 65% in size
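Measures PINK1 amount and localization on or inside mitochondria by immunofluorescence. Stable cells get compounds at 5 concentrations for 24 hours before fixation and staining; CCCP controls included.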
KB-3-1 tox – KB-3-1 parental cell cytotoxicity | KB-3-1 viability, CellTiter-Glo ATP luminescence, 72 h | 400,000 compounds, 1.4% hits | Potency, µM (titrated, usually from 46.1 µM), most hits filed as cytotoxic; further: nearly all actives have a fitted effect of over 60% in size
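Parental KB-3-1 viability, qHTS format: 72 h compound exposure, 37 °C; CellTiter-Glo; media-only wells and DMSO plates as controls; concentration-effect fits on corrected data.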
Each line names hits and unclear results; the compound was inactive in the other large screens. This is a sample that favours compounds with a hit; in the whole collection about 6.8% have one here. Unless noted, the call rests on the fitted dose curve; in most records, active means well fitted curve in the direction sought with a large enough effect; inconclusive means small, poorly fitted or top-dose-only effect, or another doubt; inactive means no such curve, though single readings can be large; an effect the other way counts as inactive or inconclusive.

O=[N+]([O-])c1ccc(OCC2CC(c3ccccc3)=NO2)cc1 (stereo not given)	MCF10A rerep inconclusive, SW480 rerep 16.4µM
COc1ccc(CN2C(=O)c3ccccc3C2C(=O)NC2CCCC2)c(OC)c1 (stereo not given)	KB-V1 cytotox 3.7µM
CCc1ccc(S(=O)(=O)c2nnn3c2nc(NC2CCCCCC2)c2sccc23)cc1	none (no result: MCF10A rerep, TSG101-PTAP inh, SW480 rerep)
Cc1c(C(=O)NCc2ccc3c(c2)OCCO3)sc(=O)n1Cc1ccc2c(c1)OCO2	KB-V1 cytotox inconclusive (no result: MCF10A rerep, TSG101-PTAP inh, SW480 rerep)
COc1ccc2nc(NC(=O)c3ccccc3O)sc2c1	MCF10A rerep 20.6µM, SW480 rerep inconclusive, KB-3-1 tox inconclusive
CCOC(=O)C1=C(CS(=O)(=O)c2cccc(C(F)(F)F)c2)NC(=O)NC1c1cccc(OC)c1 (stereo not given)	none (no result: MCF10A rerep, TSG101-PTAP inh, SW480 rerep)
Cc1ccccc1OCC(=O)Nc1c2c(nn1C(C)(C)C)CS(=O)(=O)C2	SW480 rerep 18µM
CCCS(=O)(=O)N1CCN(C(=O)c2ccco2)CC1	none
CCOCCCNC(=O)c1cc2c(-c3ccc(Cl)cc3)nn(C)c2s1	none
CCN1CCN(CC(=O)c2ccc(OC)cc2)CC1	MCF10A rerep 2.1µM
O/N=C/c1ccccc1OCc1ccc(Cl)cc1	MCF10A rerep inconclusive
CC(C)(C)C(=O)Nc1ccccc1C(=O)Nc1cc(Cl)ccc1Cl	KB-V1 cytotox 16µM
O=C(/C=C/c1cccnc1)c1ccc(F)c(F)c1	MCF10A rerep inconclusive, SW480 rerep inconclusive, KB-3-1 tox inconclusive
Cc1nn(C)c(Cl)c1CN1CCCC(C(=O)Nc2ccc(-c3cscn3)cc2)C1 (stereo not given)	MCF10A rerep inconclusive (no result: KB-V1 cytotox, KB-3-1 tox)
COc1ccc(CNC(=O)COC(=O)c2ccccc2OCC(=O)Nc2ccc(SC(F)F)cc2)cc1	SW480 rerep 10.3µM, KB-3-1 tox inconclusive
COc1ccc2nc(NC(=O)Nc3cccc4ccccc34)sc2c1	MCF10A rerep 9.2µM
O=C(/C=C/c1cn(CC(O)CN2CCCCCC2)c2ccccc12)c1cccs1 (stereo not given)	MCF10A rerep 15µM, KB-V1 cytotox inconclusive, SW480 rerep 18µM, KB-3-1 tox inconclusive
COc1ccc(NC(=O)COc2cccc3c2CCN(Cc2cccnc2)C3=O)c(OC)c1	KB-V1 cytotox 5.2µM, SW480 rerep inconclusive
Cc1ccc(S(=O)(=O)c2cc3ccc(O)cc3oc2=O)cc1C	MCF10A rerep 2.31µM, SW480 rerep 2.31µM
NS(=O)(=O)c1ccc(NC(=O)COC(=O)c2ccc([N+](=O)[O-])s2)cc1	SW480 rerep 16µM
CC1(C)CC(=O)/C(=C(\O)c2ccccc2)C(=NCCc2ccccc2)C1	MCF10A rerep inconclusive, KB-V1 cytotox 5.8µM
CCOc1cc(C2C3=C(CCCC3=O)N(CC(=O)O)C3=C2C(=O)CCC3)ccc1OC	MCF10A rerep inconclusive
Cc1cc(Nc2ccc(Cl)cc2)nc(-c2ccccc2O)n1	MCF10A rerep inconclusive, SW480 rerep inconclusive
CCOC(=O)C1=C(O)/C(=C/c2cc(OC)c(O)c(OC)c2)SC1=Nc1ccc(OC)cc1	MCF10A rerep 16.4µM, SW480 rerep inconclusive
COc1ccc(Cn2nnnc2C(C(C)C)N2CCN(c3ccccc3OC)CC2)cc1 (stereo not given)	KB-V1 cytotox inconclusive, KB-3-1 tox 18.4µM
O=S(=O)(c1ccc(F)cc1)N1CCC(c2nc3ccccc3[nH]2)CC1	KB-V1 cytotox inconclusive
O=C(c1ccco1)N1CCC[C@@]2(CCN(C(c3ccccc3)c3ccccc3)C2)C1	none (no result: MCF10A rerep, KB-V1 cytotox, TSG101-PTAP inh, SW480 rerep, KB-3-1 tox)
CCCOc1ccc2[nH]c(C(=O)N/N=C/c3cc(OC)c(OC)c(OC)c3)cc2c1	MCF10A rerep inconclusive, KB-3-1 tox inconclusive
COC(=O)[C@@]12C[C@@H](CC(=O)NCC3CCCCC3)C(=O)N(Cc3ccc4c(c3)OCO4)C1=CCC(C)(C)C2	KB-V1 cytotox 21µM, KB-3-1 tox inconclusive (no result: MCF10A rerep, TSG101-PTAP inh, SW480 rerep, PINK1 expr mod)
CCc1cc2cc(C)ccc2nc1SCC(=O)Nc1cc(C)on1	KB-V1 cytotox 9.2µM
COC(=O)C1=CN(Cc2ccc(OC)c(OC)c2)C=C(C(=O)OC)C1c1ccc(O)cc1	MCF10A rerep inconclusive, KB-V1 cytotox inconclusive
CCc1nnc(NC(=O)CSc2ccc(-c3nc4ccc(C)cc4[nH]3)cn2)s1	MCF10A rerep inconclusive, KB-V1 cytotox 7.31µM
C=CCNC(=S)NNC(=O)c1ccc(Br)cc1	KB-V1 cytotox 11.6µM, KB-3-1 tox 14.6µM
Cc1ccc(S(=O)(=O)n2cc(C=O)c3ccccc32)cc1	SW480 rerep inconclusive, PINK1 expr mod inconclusive
COc1cccc2nc3c(C(=O)NCCN(C)C)cccc3cc12	KB-V1 cytotox 9.2µM, SW480 rerep 9.2µM, KB-3-1 tox inconclusive
Cc1ccccc1OCC(=O)NCC(c1cccs1)N1CCOCC1 (stereo not given)	KB-V1 cytotox 16.4µM, SW480 rerep inconclusive, KB-3-1 tox inconclusive
CCOc1ccc(C(=O)c2cn(CC(=O)Nc3ccc(C)c(C)c3)c3ccc(OCC)cc3c2=O)cc1	none (no result: MCF10A rerep, TSG101-PTAP inh, SW480 rerep)
Cn1ccnc1Sc1cc(NCCCO)c([N+](=O)[O-])c2nonc12	MCF10A rerep 18µM
Cc1ccc(CNC(=O)c2cc(-c3ccc(C)cc3)nc3n[nH]c(-c4cccc([N+](=O)[O-])c4)c23)cc1	none (no result: MCF10A rerep, TSG101-PTAP inh, SW480 rerep)
O=C1C[C@H]2C=CCc3cccc(c32)CN1Cc1cccc(F)c1	none (no result: MCF10A rerep, TSG101-PTAP inh, SW480 rerep, PINK1 expr mod)
COC(=O)CC1Oc2ccc(Cl)cc2-n2cc(-c3ccc(C)cc3)nc21 (stereo not given)	none (no result: MCF10A rerep, TSG101-PTAP inh, SW480 rerep)
CCCOc1c(Br)cc(C2C3=C(CCCC3=O)N(CC)C3=C2C(=O)CCC3)cc1OC	MCF10A rerep inconclusive, SW480 rerep 16µM
COc1ccc(NC(=O)c2cc3ccccc3oc2=O)cc1	none (no result: MCF10A rerep, TSG101-PTAP inh, SW480 rerep)
COc1ccc(Cl)cc1NC(=O)CSC1=Nc2ccccc2C2=NC(CCC(=O)NCc3ccc(F)cc3)C(=O)N12 (stereo not given)	none (no result: MCF10A rerep, KB-V1 cytotox, TSG101-PTAP inh, SW480 rerep, KB-3-1 tox)
Cc1ccc(NC(=O)c2cc(N(C)C)ccc2[P+](=O)O)cc1	MCF10A rerep 12µM, SW480 rerep inconclusive (no result: PINK1 expr mod)
CN1/C(=C/C2CC(=O)N(c3cccc4ccccc34)C2=O)C(C)(C)c2ccccc21 (stereo not given)	MCF10A rerep inconclusive, SW480 rerep 18.4µM
COC(=O)N/N=C/c1cn(Cc2ccc(Cl)cc2Cl)c2ccccc12	MCF10A rerep inconclusive, KB-V1 cytotox 16µM, SW480 rerep inconclusive, KB-3-1 tox inconclusive
O=C(N/N=C/c1c[nH]c2ccccc12)c1cc(-c2ccc(-c3ccccc3)cc2)n[nH]1	MCF10A rerep 15µM, KB-V1 cytotox 16µM, SW480 rerep inconclusive, KB-3-1 tox inconclusive
COC(=O)[C@]12CCCCC=C1N(Cc1ccc3c(c1)OCO3)C(=O)[C@H](CC(=O)NCCCCc1ccccc1)C2	KB-V1 cytotox 16µM (no result: MCF10A rerep, TSG101-PTAP inh, SW480 rerep, PINK1 expr mod)
COc1ccccc1NC(=O)C1=C(C)Nc2ncnn2C1c1cccn1C (stereo not given)	PINK1 expr mod inconclusive (no result: MCF10A rerep, TSG101-PTAP inh, SW480 rerep)
Cc1ccc(NC(=O)CCNS(=O)(=O)c2ccc3c(c2)CCN3C(=O)C2CC2)c(Cl)c1	none (no result: MCF10A rerep, TSG101-PTAP inh, SW480 rerep)
